We go through 19 compounds from PubChem BioAssay (NCATS).

Where “and” joins values, the source holds several entries; their conditions need not be identical. Equal values may be shown once. Inconclusive results are not listed. A number with no mark means an inactive call. Calls of active or inactive are those of the source. The call rests on the fitted dose curve; in most records, active means well fitted inhibition curve with a large enough effect; inconclusive means small, poorly fitted or top-dose-only effect; inactive means flat fitted curve, though single readings scatter.

For assay [1], the system named is CRL-7250. Put plainly: Cytotoxic Profiling of Annotated Libraries Using Quantitative High-Throughput Screening (AID 1296008). Further: potency means the concentration at half of the fitted maximal effect. Particulars: Five cell lines viability, CellTiter-Glo ATP luminescence, 48-72 h; max response: hits give low values. A digest of the protocol: (§1)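 Cells exposed to compounds for 48 or 72 hr at 37 degrees Celsius. Viability read as ATP-coupled luminescence with CellTiter-Glo after 10 min at room temperature.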
For orientation: ATP-based viability assays read luminescence as a measure of living cells.

The subject of assay [2] is HEK293. Described as above. The following applies: Five cell lines viability, CellTiter-Glo ATP luminescence, 48-72 h; max response: hits give low values. A digest of the protocol: as §1
The test system of assay [3] is HaCat. The description is as above. The following applies: Five cell lines viability, CellTiter-Glo ATP luminescence, 48-72 h; max response: hits give low values. The method, boiled down:
as §1

Assay [4] has as its system NIH3T3. Described as above. Particulars: Five cell lines viability, CellTiter-Glo ATP luminescence, 48-72 h; max response: hits give low values. A digest of the protocol:
as §1

Assay [5] has as its system HACAT. The assay can be described thus: qHTS assay to identify novel small-molecules to repurpose for Merkel cell carcinoma treatment (AID 1296009). The following applies: MCC and control cell lines, CellTiter-Glo viability, 72 h; at 44.8 µM (top of the series) unless noted. A digest of the protocol: (§2)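 Dose-response viability screen; 72 hr exposure at 37 degree celsius; CellTiter-Glo added, 10 min room temperature, luminescence read; RLUs scaled between no-cell and DMSO wells.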

Assay [6] deals with HEK293T. The description is as above. The following applies: MCC and control cell lines, CellTiter-Glo viability, 72 h; series mostly up to 44.8 µM. The method, boiled down:
as §2

Assay [7] deals with MCC-13. Described as above. Particulars: MCC and control cell lines, CellTiter-Glo viability, 72 h; series mostly up to 46 µM. The method, boiled down:
as §2

Assay [8] concerns KB-3-1. Put plainly: Cytotoxic Profiling of Annotated Libraries Using Quantitative High-Throughput Screening (AID 1296008). Further: potency means the concentration at half of the fitted maximal effect. The following applies: Five cell lines viability, CellTiter-Glo ATP luminescence, 48-72 h; max response: hits give low values. A digest of the protocol:
as §1
Further: nearly all actives have a fitted effect of over 60% in size.
On the % scale 0 is the no-effect control and ±100 the full control effect.

`C[C@@H]1O[C@@H](O[C@H]2[C@H](OC(C#N)c3ccc(O)cc3)O[C@H](CO)[C@@H](O)[C@@H]2O)[C@H](O)[C@H](O)[C@H]1O` (stereo not given in full): in assay [1], the max response is -7.05%. Further, the compound was called inactive in assay [2], in assay [3] and in assay [4]. Besides, the outcome in assay [5] is “inactive [at 17.4 µM]”. In addition, the Potency result in assay [6] is “inactive”.
`Nc1nc(CC(=O)Nc2ccc(CCNCC(O)c3ccccc3)cc2)cs1` (stereo not given): the values for the max response in assay [1] and in assay [3] were 2.98% and -9.93%, respectively. In addition, the result in assay [2] and in assay [4] was inactive. Besides, in assay [6], the Potency result is “inactive”.
As for `C=C1CCC2C(OC(=O)C2(O)COC(C)=O)C2C(=C)C(O)CC12` (stereo not given), the max response is -7.9% in assay [1], -8.75% in assay [3] and -5.53% in assay [4]. Further, the outcome in assay [2] was inactive. Besides, the Potency entry in assay [6] is “inactive”.
Consider `CN1Cc2c(N)cccc2C(c2ccccc2)C1` (stereo not given), for which the figures for the max response in assay [1], in assay [2] and in assay [3] were -1.42%, 3.6% and -17.5%, respectively. Further, the compound was called inactive in assay [4] and in assay [7].
With `C[C@@H]1O[C@@H](O[C@H]2[C@H](O[C@H]3CC[C@@]4(C)C(CC[C@]5(C)C4CC=C4[C@@H]6CC(C)(C)CC[C@]6(C(=O)O)CC[C@]45C)[C@]3(C)CO)OC[C@H](O)[C@@H]2O)[C@H](O)[C@H](O[C@@H]2OC[C@@H](O)[C@H](O)[C@H]2O)[C@H]1O` (stereo not given in full), the max response in assay [1] is 0.8%; in assay [3] it was 3.75%; in assay [4], -3.35%. Also, in assay [2], the compound was classed as inactive. For the same compound, in assay [6], the outcome was “inactive [at 9.27 µM]”.
Consider `N#CCc1ccc(O)cc1O[C@@H]1O[C@H](CO)[C@@H](O)[C@H](O)[C@H]1O`, for which the call in assay [1], in assay [2] and in assay [4] was inactive. Moreover, the max response in assay [3] was -21.9%. In addition, the Potency result in assay [6] is “inactive”.
In the case of `CCS(=O)(=O)N1CCC([C@@H](C)n2c(C)c(C(=O)NCc3c(OC)cc(C)[nH]c3=O)c3ccccc32)CC1`, the compound was called inactive in assay [1], in assay [2], in assay [3], in assay [4] and in assay [5]. Moreover, in assay [6], the Potency result was “inactive”.
For `CCC(=O)O[C@]1(C(=O)CCl)[C@@H](C)C[C@H]2[C@@H]3C[C@H](F)C4=CC(=O)C=C[C@]4(C)[C@@]3(F)[C@@H](O)C[C@@]21C`, the max response in assay [1] is -3.75%; in assay [3], -1.16%; in assay [8] it was -4.75% and -10.3%; in assay [4], 1.57%.
Take `O=C1C[C@@H](c2ccc(O)cc2)Oc2cc(O)ccc21`: the max response in assay [1] is -9.15%; in assay [4], 1.22%. The compound was classed as inactive in assay [2], in assay [3] and in assay [5]. The Potency result in assay [6] was “inactive”.
`CNc1nc(Nc2cnn([C@H]3CCN(C4COC4)C[C@@H]3F)c2Cl)ncc1C(F)(F)F`: the max response in assay [1] was -6.85% and -3.81%; in assay [4], -26.9%. Also, the Potency in assay [2] is 23.1 µM (active) and 9.33 µM (active). Also, the outcome in assay [3] and in assay [5] was inactive.
On to `CON(C)C(=O)N1N=C(c2cc(F)ccc2F)S[C@@]1(CCCN)c1ccccc1`, for which the max response in assay [1] is -53.9% and -40.4%; in assay [4] it was -29.1%. The Potency in assay [2] was 4.6 nM (active); in assay [8], 8.2 nM (active).
Consider `CO[C@@H]1CC[C@H](OC[C@]2(COC(=O)c3ccc(C)[nH]3)[C@H](OC(C)=O)CC[C@@]3(C)[C@@H]4CC=C(C)[C@@H](C5=C(O)C(=O)OC5O)[C@]4(C)CC[C@@H]32)O[C@H]1C` (stereo not given in full), for which the outcome in assay [1] and in assay [2] was inactive. Also, the results for the max response in assay [3] and in assay [4] were -0.118% and -6.06%, respectively. Moreover, in assay [6], the Potency entry was “inactive”.
Regarding `CCc1nc(C(N)=O)c(Nc2ccc(N3CCC(N4CCN(C)CC4)CC3)c(OC)c2)nc1NC1CCOCC1`, the Potency is 5.24 µM (active) in assay [1]; 1.61 µM (active) and 1.32 µM (active) in assay [2]; 2.55 µM (active) in assay [3]; 1.01 µM (active) and 831 nM (active) in assay [4].
For the compound `C=CC(C)(C)C1(CC2NC(=O)C3CCCN3C2=O)C(=O)Nc2cc3c(cc21)C=CC(C)(C)O3` (stereo not given), the max response in assay [1] is -5.49%; in assay [3] it was -0.592%; in assay [8] it was 2.09%. In addition, the compound was classed as inactive in assay [2] and in assay [4]. For the same compound, the Potency entry in assay [6] was “inactive”.
With `COc1ccccc1-n1c(SCC(=O)Nc2nc3ccc(C)cc3s2)nc2c(c1=O)SCC2`, the max response in assay [1] is 2.47%; in assay [3], -3.57%; in assay [4] it was 3.32%. In addition, the compound was classed as inactive in assay [2]. The Potency result in assay [6] was “inactive”.
Consider `CC1CCC2C(C)(C)C(O)CCC2(C)C12Cc1c(O)cc3c(c1O2)C(N)=NC3` (stereo not given), for which, in assay [1], the max response was -9.29%. The outcome in assay [2], in assay [3], in assay [4] and in assay [5] was inactive. The Potency entry in assay [6] was “inactive”.
With `CC1=C(C)C(=O)OC(C(C)C2C(O)CC3C4C5OC5C5(O)CC(OC6OC(CO)C(O)C(O)C6O)CC(O)C5(C)C4CCC32C)C1` (stereo not given), the compound was called inactive in assay [1], in assay [2] and in assay [3]. Besides, the max response in assay [4] is -0.676%. The outcome in assay [5] was “inactive [at 17.4 µM]”. Moreover, in assay [6], the Potency entry was “inactive”.
Turning to `C=C1CC23CC1(O)CCC2C1=CC2OC(=O)C(C)(C2O)C1C3C(=O)O` (stereo not given), the max response in assay [1] was -8.2%; in assay [4], -19.3%. Moreover, the compound was classed as inactive in assay [2], in assay [3] and in assay [5]. The Potency entry in assay [6] is “inactive”.
On to `COc1cc(O[C@@H]2O[C@H](CO)[C@@H](O)[C@H](O)[C@H]2O)c(CCC(=O)OC[C@H]2O[C@@H](Oc3cc(OC)c(C4OC(=O)C(C)(O)C4O)cc3CCC(=O)O)[C@H](O)[C@@H](O)[C@@H]2O)cc1C1OC(=O)C(C)(O)C1O` (stereo not given in full), for which the max response in assay [1] was 1.01%; in assay [4] it was -2.47%. Further, the compound was called inactive in assay [2] and in assay [3]. Moreover, the outcome in assay [5] and in assay [6] was “inactive [at 9.27 µM]” in each case.
